A selection: hits, their analogues and other compounds. The true share with any hit is near 1.8%.
ERAP1 inh = human ERAP1 aminopeptidase inhibitors, primary screen, biochemical, single point, plate reader. AID 652197, 2013. inhibition, % at 10.7 µM. recombinant ERAP1, Leu-AMC fluorescence, 60 min. 340,000 compounds, 0.15% hits. Endoplasmic reticulum aminopeptidase 1 (Homo sapiens), Q9NZ08;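 active means mean replicate inhibition of at least 30%, or all replicates individually reaching that 30% level; inactive means mean below 30% and not every replicate reaching it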;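 further: 0% = neutral control wells and 100% = L-leucinethiol positive control wells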
PDI inh = inhibitors of human PDI, primary screen, biochemical, turbidity, single point, plate reader | Protein disulfide-isomerase (Homo sapiens), P07237 | PDI insulin aggregation turbidity, A650, 90 min | inhibition, % at 10 µM | 350,000 compounds, 0.052% hits;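 active means mean inhibition across replicates of 30% or more, whatever share of single replicates reach that level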
DENV2 CPE = inhibitors of DENV2 cytopathic effect, primary screen, cell-based, plate reader, single concentration; AID 651640, 2012; CPE inhibition, % at 9.99 µM; 350,000 compounds, 1.7% hits; DENV2-infected cells, cytopathic effect rescue; in the data active means CPE inhibition above about 20%, passing the limit was not always enough; tested in BHK-21 cells;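 further: 0% = median of neutral control wells and 100% = median of positive control wells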
AF4-AF9 inh = inhibitors of AF4 peptide binding to AF9, primary screen, biochemical, AlphaScreen, biotin-AF4 peptide, FLAG-AF9, single point. Protein AF-9 (Homo sapiens), P42568. inhibition, % at 10 µM. 350,000 compounds, 0.47% hits;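 active means every replicate reaching a set inhibition limit, whatever the replicate mean, cut at about 25% in these data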;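 further: 0% = plate neutral control median and 100% = total signal loss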
ERp5 block = inhibitors of ERp5-driven insulin aggregation, primary screen, biochemical, turbidity, absorbance 650 nm, single point; Protein disulfide-isomerase A6 (Homo sapiens), Q15084; 350,000 compounds, 0.05% hits; 90 min; AID 651711, 2012; inhibition, % at 9.99 µM;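 active means mean replicate inhibition above about 25%, with every replicate also reaching it, limit read from the data, passing the limit was not always enough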
Target sequence (Q15084 whole entry, looked up): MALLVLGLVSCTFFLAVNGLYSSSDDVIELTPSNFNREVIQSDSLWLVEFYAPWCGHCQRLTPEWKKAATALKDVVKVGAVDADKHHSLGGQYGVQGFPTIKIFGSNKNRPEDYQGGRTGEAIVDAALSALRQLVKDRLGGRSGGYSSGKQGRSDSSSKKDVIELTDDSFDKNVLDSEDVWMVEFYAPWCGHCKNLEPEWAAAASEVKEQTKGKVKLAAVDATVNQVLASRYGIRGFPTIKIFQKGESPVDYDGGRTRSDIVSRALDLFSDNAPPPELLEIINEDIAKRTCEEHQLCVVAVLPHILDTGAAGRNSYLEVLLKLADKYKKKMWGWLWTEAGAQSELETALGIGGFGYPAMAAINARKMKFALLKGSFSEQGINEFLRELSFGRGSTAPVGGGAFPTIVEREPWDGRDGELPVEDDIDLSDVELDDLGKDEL
The depositor's hits bear a star; ! = not confirmed by another sample.

Results for C[C@@H]1CCCCO[C@@H](CN(C)C(=O)Nc2ccc(C(F)(F)F)cc2)[C@H](C)CN([C@@H](C)CO)C(=O)c2cc(NS(=O)(=O)c3ccc(F)cc3)ccc2O1 ?
ERAP1 inh: -1.0; DENV2 CPE: 60.8*; AF4-AF9 inh: -4.7; ERp5 block: -0.4

What do the screens show for `CCN1CCN(Cc2ccc(NC(=O)c3ccc(C)c(NC(=O)N4CCNC4=O)c3)cc2C(F)(F)F)CC1`?
ERAP1 inh: -10.6; PDI inh: 13.3; DENV2 CPE: 119.7*!; AF4-AF9 inh: 4.4; ERp5 block: -7.4

How did COc1cccc(S(=O)(=O)N2C[C@@H](O)COC[C@@H]3O[C@H](CC(=O)N4CCCCC4)CC[C@H]32)c1 do in these assays?
ERAP1 inh: -2.8; DENV2 CPE: 12.6; AF4-AF9 inh: -1.1; ERp5 block: 1.1

How did O=C(c1ccccc1)N1C[C@H]2[C@@H](c3ccccc31)[C@H](CO)N2C(=O)c1ccccn1 do in these assays?
ERAP1 inh: 3.0; DENV2 CPE: 25.2*; AF4-AF9 inh: -2.3; ERp5 block: 2.2

How did O=C(Nc1cccc(F)c1)c1ccc(S(=O)(=O)N2CCCCC2)cc1 do in these assays?
ERAP1 inh: 7.2; PDI inh: -6.1; DENV2 CPE: 113.8*; AF4-AF9 inh: -0.3; ERp5 block: -15.9

How did C[C@@H]1CCCCO[C@@H](CN(C)CC2CCCCC2)[C@H](C)CN([C@H](C)CO)C(=O)c2cc(NS(=O)(=O)c3ccc(Cl)cc3)ccc2O1 do in these assays?
DENV2 CPE: -22.2

How did C[C@@H]1CCCCO[C@@H](CN(C)C(=O)c2ccccc2)[C@@H](C)CN([C@@H](C)CO)C(=O)c2cc(NS(=O)(=O)c3ccc(Cl)cc3)ccc2O1 do in these assays?
ERAP1 inh: 0.3; DENV2 CPE: 21.1*; AF4-AF9 inh: -1.6; ERp5 block: -0.1

Results for CO[C@@H]1CN(C)C(=O)c2ccc(NC(=O)c3ccccc3)cc2OC[C@H](C)N(C(=O)CN(C)C)C[C@H]1C ?
ERAP1 inh: -0.2; DENV2 CPE: 5.9; AF4-AF9 inh: -1.3; ERp5 block: 10.2

How did CCCNC(=O)C[C@H]1CC[C@H]2[C@@H](COc3ccc(NC(=O)C4CCOCC4)cc3C(=O)N2C)O1 do in these assays?
ERAP1 inh: -1.0; DENV2 CPE: -8.3; AF4-AF9 inh: -2.3; ERp5 block: -6.0

What do the screens show for `CCOC(=O)Cc1sc(N)nc1C`?
ERAP1 inh: 1.3; PDI inh: -7.6; DENV2 CPE: 40.9*; AF4-AF9 inh: 0.3; ERp5 block: -1.8

Results for CCn1c(SCc2cccc(F)c2)nnc1-c1cccnc1 ?
ERAP1 inh: 3.4; PDI inh: -2.4; DENV2 CPE: -0.7; AF4-AF9 inh: -1.7; ERp5 block: -2.2

How did COc1ccc(CCN(C)C(=O)CSc2nc3ccccc3c(=O)n2CC2CCCO2)cc1OC (stereo unspecified) do in these assays?
ERAP1 inh: -1.7; PDI inh: 3.9; DENV2 CPE: 20.7*; AF4-AF9 inh: 7.4; ERp5 block: 2.4

Results for O=C(Nc1ccc(S(=O)(=O)NC2=NCCCCC2)cc1)c1ccc([N+](=O)[O-])s1 ?
ERAP1 inh: 5.0; PDI inh: 0.1; DENV2 CPE: 3.5; AF4-AF9 inh: -1.6; ERp5 block: 2.3

How did Cc1ccc(S(=O)(=O)N[C@@H]2CC[C@@H](CCn3cc(C4CCCC4)nn3)O[C@H]2CO)cc1 do in these assays?
ERAP1 inh: -2.7; DENV2 CPE: 0.5; AF4-AF9 inh: 1.8; ERp5 block: -2.4

How did COc1ccc2c3c([nH]c2c1)[C@H](CO)N(C)CC31CN(S(=O)(=O)c2ccc(C)cc2)C1 do in these assays?
ERAP1 inh: 0.9; DENV2 CPE: 0.7; AF4-AF9 inh: 2.9; ERp5 block: 0.7

How did CC(C)/C=C1\CC/C(=C\c2ccc(N(C)C)cc2)C1=O do in these assays?
ERAP1 inh: 0.3; PDI inh: -10.8; AF4-AF9 inh: -0.5; ERp5 block: -0.2

How did C[C@H]1CN([C@@H](C)CO)C(=O)c2cccc(NC(=O)Nc3cccc4ccccc34)c2O[C@@H]1CN(C)C(=O)Nc1ccc2c(c1)OCO2 do in these assays?
ERAP1 inh: -1.7; DENV2 CPE: -17.3; AF4-AF9 inh: 10.1; ERp5 block: -16.5

What do the screens show for `CC(C)NC(=O)N(C)C[C@@H]1Oc2ccc(NC(=O)Nc3ccc4c(c3)OCO4)cc2C(=O)N([C@@H](C)CO)C[C@@H]1C`?
ERAP1 inh: -1.8; DENV2 CPE: 11.2; AF4-AF9 inh: -1.8; ERp5 block: -7.1

Screening data: PubChem, Broad Institute
